Shown are actives, neighbours in structure and some others; about 6% of the full set was active somewhere.
PLK1 PBD block: blocks phosphopeptide binding to human PLK1 polo-box domain | Plk1 PBD binding of FITC phosphopeptide, fluorescence polarization | Potency, µM, actives largely listed as inhibitors | P53350 | actives 2.8% (n = 360,000) | AID 720504; note: series mostly up to about 57 µM; nearly all actives have a fitted effect of over 65% in size
Tau fluor counter: counter-screen for tau fibril formation inhibitors; tau K18 P301L Alexa594 fluorescence, heparin fibrillization; Potency, µM (titrated, usually from 57.7 µM); actives 0.93% (n = 280,000); note: nearly all actives have a fitted effect of over 55% in size
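Human K18 P301L tau (15 uM unlabeled plus 0.24 uM Alexa 594-labeled, final) in 100 mM sodium acetate pH 7 was mixed with compound and 20 uM heparin and incubated 6 hr at 37 C.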
Sfp PPTase inh: inhibitors of Bacillus subtilis Sfp phosphopantetheinyl transferase. Q9F4F7. Biochemical Sfp PPTase activity, qHTS. Potency, µM, hits mostly inhibitors. actives 3.5% (n = 310,000). AID 1490;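 note: the enzyme is Sfp with the accession as filed and its product quenches rhodamine fluorescence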
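After 15 min at room temperature with compound, 15 nM Sfp received 5 uM rhodamine-CoA plus 12.5 uM BHQ-2-ybbR (50 mM Hepes pH 7.6, 10 mM MgCl2). Rate came from the fluorescence difference over 30 min, ex 525/em 598 nm.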
Tau fibril ThT: inhibitors of human tau fibril formation, thioflavin T binding. P10636. recombinant tau K18 P301L (four-repeat tau fragment), heparin-induced fibrillization, ThT fluorescence. Potency, µM (top dose mostly 57.4 µM), most hits filed as inhibitors. actives 2.1% (n = 270,000). AID 1460; note: nearly all actives have a fitted effect of over 55% in size
Target sequence (P10636 561-689 P618L limits assumed): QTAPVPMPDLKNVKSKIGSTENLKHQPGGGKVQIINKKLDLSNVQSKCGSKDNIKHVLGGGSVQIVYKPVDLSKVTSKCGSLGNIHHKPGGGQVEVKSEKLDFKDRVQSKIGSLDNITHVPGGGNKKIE
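Recombinant human tau K18 fragment […] carrying P301L, 15 uM unlabeled plus 0.24 uM Alexa 594-labeled, was fibrillized with 20 uM heparin in 100 mM sodium acetate pH 7 for 6 hr at 37 C; 30 uM ThT fluorescence read after 1 hr.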
VDR inhibitor: vitamin D3 receptor (human) inhibition; P11473; VDR-SRC2-3 peptide fluorescence polarization, 2 h; Potency, µM, usual class: inhibitors; actives 0.93% (n = 400,000); AID 504847
Target sequence (P11473 whole entry, looked up): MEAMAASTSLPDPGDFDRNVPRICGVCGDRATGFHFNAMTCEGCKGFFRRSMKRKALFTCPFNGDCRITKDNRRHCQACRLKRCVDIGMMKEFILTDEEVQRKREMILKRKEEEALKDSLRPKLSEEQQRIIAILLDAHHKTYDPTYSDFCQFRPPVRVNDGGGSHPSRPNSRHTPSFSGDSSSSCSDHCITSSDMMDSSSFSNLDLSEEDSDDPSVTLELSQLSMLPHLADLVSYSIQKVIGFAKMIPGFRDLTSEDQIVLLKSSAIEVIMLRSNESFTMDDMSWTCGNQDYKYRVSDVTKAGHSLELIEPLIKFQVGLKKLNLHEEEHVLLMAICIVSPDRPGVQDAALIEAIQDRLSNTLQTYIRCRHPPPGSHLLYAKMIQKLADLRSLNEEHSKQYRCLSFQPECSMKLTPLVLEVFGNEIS
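Measured by FP: displacement of SRC2-3 coactivator peptide from VDR by library compounds, following a two-hour ambient incubation.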
Tau fibril FP: inhibitors of human tau fibril formation; P10636; K18 P301L tau heparin fibrillization, Alexa594 FP, 6 h; Potency, µM (titrated, usually from 57.7 µM), most hits filed as inhibitors; actives 0.39% (n = 280,000); AID 1468; note: nearly all actives have a fitted effect of over 55% in size
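Human K18 P301L fragment (15 uM unlabeled plus 0.24 uM Alexa 594-labeled) in 100 mM sodium acetate pH 7 with compound, aggregation induced by 20 uM heparin for 6 hr at 37 C. ThT (30 uM) added for 1 hr, then Alexa 594 FP read.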
Hits are given with their value; i = inactive; ? = inconclusive; nt = no result shown; [ ] = dose if it differs, or a comment. Calls come from the whole dose curve; as a rule, active = well fitted curve in the direction sought with a large enough effect; inconclusive = small, poorly fitted or top-dose-only effect, or another doubt; inactive = no such curve, though single readings can be large; an effect the other way counts as inactive or inconclusive.

SMILES	PLK1 PBD block	Tau fluor counter	Sfp PPTase inh	Tau fibril ThT	VDR inhibitor	Tau fibril FP
O=C(NC1CC1)c1cc(-c2ccco2)nc2ccccc12	21µM	i	45µM	nt	i	i
Cc1nn2cc(-c3ncc(C(F)(F)F)cc3Cl)cnc2c1Br	23.8µM	i	i	i	i	i
Cc1ccccc1NC(=S)NCc1cccn1C	i	i	i	i	i	i
CCN1C(=O)/C(=C2/C=Cc3ccccc3N2CC)SC1=S	i	?	i	13µM	i	i
CCC(Sc1nc2sc(C(=O)OC)c(C)c2c(=O)n1N)C(=O)N(CC)CC (stereo not drawn)	i	i	i	i	i	i
O=C(O)c1ccc(NNC(=S)Nc2cc(C(F)(F)F)ccc2Cl)cc1	21.2µM	nt	89.1µM	nt	22.4µM	nt
CC(OC(=O)CCc1c[nH]c2ccccc12)C(=O)c1ccccc1 (stereo not drawn)	i	11.2µM[quencher]	i	?	i	i
CCCOc1ccc(C2C(=O)N(C3CCCCCC3)CC(=O)N2C(C)C)cc1OC (stereo not drawn)	nt	i	nt	i	i	i
CN(C)/C=C1/NC(=S)NC1=O	i	i	79µM	i	i	i
COc1cc2oc(=O)cc(CN3CCCCC3)c2cc1Cl	i	nt	nt	nt	nt	nt
Cc1cc(C)n(C(C)CC(=O)Nc2ccc(Cl)cc2C)n1 (stereo not drawn)	nt	i	nt	i	i	i
O=C(O)CCCN=CC1=C(O)CNC1=O	30µM	i	i	i	?	i
O=c1cnc2cncnc2n1Cc1ccccc1Cl	nt	nt	i	nt	40µM	nt
COc1cc(C)c(-c2[nH]ncc2-c2csc(C)n2)c(O)c1	30µM	i	i	i	i	i
CCC(C)NC(=O)c1ccc2c(c1)N(Cc1ccccc1)C(=O)c1ccccc1S2(=O)=O (stereo not drawn)	nt	i	nt	i	i	i
Cc1csc(NC(=O)CN(C)S(=O)(=O)c2cccc3cccnc23)n1	i	i	i	i	i	i
O=S(=O)(Nc1cc(Sc2ncn[nH]2)c(O)c2ccccc12)c1ccccc1	2.12µM	?	8.91µM	11.2µM	?	25.1µM
O=S(=O)(Nc1ncccn1)c1ccc(NC(=S)Nc2ccc(Cl)cc2)cc1	?	i	40µM	i	i	i
NNC(=S)Nc1c(F)cc(F)cc1Br	i	i	79µM	?	i	i
Cc1cc(C)c2c(=O)cc(C(=O)Nc3ccc(C)c(Cl)c3)oc2c1	nt	?	nt	i	i	?
COc1ccccc1N1C(=O)CC(N(O)c2ccccc2)C1=O (stereo not drawn)	i	i	i	?	i	i
CC(C)N(C)c1ncnc2c1ncn2[C@H]1CN(Cc2ccc3c(c2)OCO3)C[C@@H](CO)O1	i	nt	nt	nt	nt	nt
O=[N+]([O-])c1cc(Cl)cc(/C=N/Nc2nc3ccccc3s2)c1O	27µM	25µM[quencher]	i	11µM	i	i
Cn1c(SCC(=O)N/N=C/c2ccccn2)nnc1-c1ccccc1	i	i	45µM	i	i	i
CC(C)(C)OC(=O)NCC12C=CC(O1)C1C(=O)N(Cc3ccccc3)C(=O)C12 (stereo not drawn)	i	i	71µM	i	i	i
SMILES	PLK1 PBD block	Tau fluor counter	Sfp PPTase inh	Tau fibril ThT	VDR inhibitor	Tau fibril FP
CCCC(C)NC(=O)COC(=O)c1cccc(NS(C)(=O)=O)c1 (stereo not drawn)	30µM	i	i	i	i	i
Cc1ccc(CCNC(=O)c2cc(C)nn2-c2ccccc2)cc1	i	i	i	nt	i	i
Cc1cc(C)c2[nH]c(=O)c(C(c3nnnn3C(C)(C)C)N3CCN(C(=O)c4ccco4)CC3)cc2c1 (stereo not drawn)	i	i	17.8µM	i	i	i
COc1ccc2cc(-c3nc(Cl)c4c5c(sc4n3)CCCC5)c(=O)oc2c1	nt	i	nt	?	i	i
COc1ccccc1C1CCN(Cc2cccc([N+](=O)[O-])c2)CC1	i	i	i	i	i	i
Cn1nc(C(C)(C)C)cc1C(=O)N1CCCCC1c1cc(C(=O)NCc2cccnc2)no1 (stereo not drawn)	i	nt	nt	nt	nt	nt
Cc1nc(CC(=O)N/N=C/c2ccc(OCC(=O)O)cc2)cs1	i	i	i	i	i	i
c1nc(NC2CCNCC2)c2cc(-c3ccoc3)ccc2n1	nt	nt	i	nt	20µM	nt
CCCCN(C)CCCNC(=O)Cn1ncc2c3ccccc3n(Cc3cc(C)ccc3C)c2c1=O	nt	i	nt	i	i	i
Cc1nc(COC(=O)c2cc(O)c3ccccc3c2O)cs1	21.2µM	?	28.2µM	25.1µM	?	?
C=CCN1C(=O)/C(=C2/Sc3ccccc3N2CCCS(=O)(=O)O)SC1=S	11µM	i	45µM	?	i	i
COc1cc2c(cc1OC)C(COc1ccc(F)cc1)N(C(=O)Cc1ccc(F)cc1)CC2 (stereo not drawn)	nt	i	nt	i	i	i
CC(=O)N1CCC[C@@]2(CCN(Cc3ccc(C#N)cc3)C2)C1	nt	nt	i	nt	?	nt
CCOC(=O)N1CCN(C(=O)CSCC(=O)N=c2sc3ccccc3n2C)CC1	i	i	i	?	i	i
Cc1ccc2c(CC(=O)Nc3c(C(=O)c4ccc(C)c(F)c4)oc4ccccc34)coc2c1	nt	i	nt	i	i	i
CC(C)C(=O)Nc1cccc(NC(=O)c2cccc(F)c2)c1	i	i	i	i	i	i
CC(C)Oc1ccc(OCCn2c(=S)[nH]c3c(N)ncnc32)cc1	11µM	?	50µM	?	i	i
O=C(Cn1c2ccccc2c(=O)c2ccccc21)N/N=C/c1ccc(N2CCCC2)c([N+](=O)[O-])c1	i	i	i	i	i	i
COC(=O)CCN(C(C)=O)c1ccc(N)cc1	27µM	i	i	i	?	i
O=C1OC(c2ccc(Cl)cc2)=N/C1=C\C=C\c1ccco1	i	i	45µM	?	i	i
NS(=O)(=O)c1ccc(Nc2nc(-c3cccnc3)cs2)cc1	i	nt	i	nt	i	nt
O=C(O)CSc1c(-c2cccs2)[nH]c2ccccc12	27µM	i	i	i	?	i
NC(=S)NNc1ccnc2cc(Cl)ccc12	21.2µM	i	i	?	i	i
Oc1cccc(-c2nc3ccccc3s2)c1	i	i	i	i	i	i
Cc1ccc(N2C(=O)c3ccccc3C2=O)cc1	i	i	i	nt	i	i
Cc1nc2ccc(S(=O)(=O)N(CC(=O)Nc3cccc(Cl)c3)Cc3ccccc3)cc2s1	nt	?	nt	i	i	?
CC(Nc1n[nH]c(=S)[nH]c1=O)C(=O)OCc1ccccc1 (stereo not drawn)	?	i	i	?	i	i
COc1ccc(C(=O)/C=C/c2cc(OC)c(O)c(OC)c2)c(F)c1	i	i	79µM	i	?	i
COc1cc(/C=C2\SC(=S)N(NS(=O)(=O)c3ccccc3)C2=O)ccc1O	i	i	i	14µM	i	i
COc1ccc(C(=O)N2CCCCC2CCN2CCOCC2)cc1 (stereo not drawn)	nt	i	nt	i	i	i
